Assay results: PubChem BioAssay (NCATS)
Records with an inconclusive call do not appear. A number with no mark means an inactive call. The source made the active and inactive calls. The call rests on the fitted dose curve; in most records, active means well fitted inhibition curve with a large enough effect; inconclusive means small, poorly fitted or top-dose-only effect; inactive means flat fitted curve, though single readings scatter.

Each molecule was assayed on Zika virus NS2B-NS3 protease (assay: Primary screen GU AMC qHTS for Zika virus inhibitors (AID 1347154;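 further: 0% = no-inhibitor control and -100% = no-enzyme control; nearly all actives have a fitted effect of over 70% in size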)). Conditions: Zika NS2B-NS3 unlinked protease, AMC fluorogenic substrate; series mostly up to 54.1 µM; activity change, negative = inhibition: at the top concentration.
Excerpt: Avindra Nath, Ph.D., National Institute of Neurological Disorders and Stroke (NINDS), Bethesda, MD
Radhakrishnan Padmanabhan, Ph.D., Georgetown University (GU), Washington D.C.
Zika Virus causes congenital defects, including microcephaly and is associated with Guillain-Barre syndrome, eningoencephalitis and myelitis in infected adult. […] Using a target-based approach, we hope to establish a screening paradigm to uncover novel, cell-active NS2B-NS3 protease (Zika Virus) specific inhibitors from NCATS' collection of small molecules using qHTS.
Early Translation Branch (ETB)
National Center for Advancing Translational Sciences (NCATS), Rockville, MD
National Institute of Health (NIH), Bethesda, Maryland
Padmanabhan lab provided the NS2B hydrophilic domain and NS3 protease domain in a noncovalent complex used for the unlinked assay. Control compound aprotinin is obtained from Thermo Scientific (#78432; Waltham, Massachusetts). NS2B-NS3 AMC substrate (Bz-Nle-Lys-Arg-Arg-AMC; Nle-KRR-AMC) purchased from Bachem (#I-1995; Torrance, CA). Ac-VKTGKR-AMC purchased from Genscript or Bachem, Ac-FAAGKR-AMC purchased from Genscript, Ac-GLVKRR-AMC purchased from Genscript, Ac-LKKR-AMC purchased from Genscript.
GU AMC unlinked NS2B-NS3 protease qHTS protocol
Briefly, 3 microL of Zika virus unlinked NS2B-NS3 protease (25 nM for linked final concentration), in assay buffer (10 mM Tris-HCl pH 8.0 with 0.01% Tween 20) was dispensed into a 1,536-well solid-bottom black plate (Greiner Bio One, Monroe, NC). […] Plates were then read immediately on a ViewLux High-throughput CCD imager (PerkinElmer, Waltham, MA) equipped with standard UV fluorescence optics (340(30) nm excitation, 450(20) nm emission) then incubated (room temperature, protected from light) for 15 minutes (~20% conversion). The change in fluorescence intensity over the 15-minute reaction period was normalized against no-inhibitor and no-enzyme controls and the resulting percent inhibition data were fitted to a 4-parameter Hill equation. Aprotinin was used as the intraplate control.

Point of comparison: `CCC(Cc1c(I)cc(I)c(N)c1I)C(=O)O` (stereo not given), “activity change, negative = inhibition” value -8.93%. Against it:
- CN1CCN(c2cc3c(cc2F)c(=O)c(C(=O)O)cn3-c2ccc(F)cc2)CC1 — lower, -12.3%
- CO[C@]12C[C@@H](COC(=O)c3cncc(Br)c3)CN(C)[C@@H]1Cc1cn(C)c3cccc2c13 — higher, -2.57%
- CC(=O)Nc1ccc(OC(=O)c2ccccc2OC(C)=O)cc1 — higher, 5.47%
- CC(=O)Nc1ncc([N+](=O)[O-])s1 — higher, -3.14%
- C#C[C@]1(O)CC[C@H]2[C@@H]3CCC4=CC(=O)CC[C@@H]4[C@H]3CC[C@@]21CC — higher, -1.04%
- C#C[C@]1(O)CC[C@H]2[C@@H]3CCc4cc(OC)ccc4[C@H]3CC[C@@]21C — higher, -6.46%
- Cn1c(=O)c2[nH]c(Br)nc2n(C)c1=O — higher, 3.74%
- CCNC(=O)NCc1cccc(Cl)c1 — higher, -1.04%
- CC(C(=O)O)c1cccc(Oc2ccccc2)c1 (stereo not given) — higher, 13.3%
- CC(C)(C)NC[C@H](O)COc1cccc2c1CCCC2=O — higher, 1.71%
- CC(=O)OCC(=O)[C@H]1CC[C@H]2[C@@H]3CCC4=CC(=O)CC[C@]4(C)[C@H]3CC[C@]12C — higher, -3%
- CCN(CC)CCOc1ccc2c(c1)C(=O)c1cc(OCCN(CC)CC)ccc1-2 — higher, -2.91%
- CCN1CCCC(OC(=O)C(c2ccccc2)c2ccccc2)C1 (stereo not given) — higher, 2.84%
- CCN(CC)CCOc1ccccc1C(=O)CCc1ccccc1 — higher, 4.34%
- c1ccc(-c2nc[nH]c2-c2ccccc2)cc1 — higher, 0.101%
- CCC1Nc2cc(Cl)c(S(N)(=O)=O)cc2S(=O)(=O)N1 (stereo not given) — higher, -3.12%
- CC[C@]12CCCN3CCc4c(n(c5ccccc45)C(=O)C1)[C@@H]32 — higher, -7.69%
- O=C(Nc1ccc([N+](=O)[O-])cc1)Nc1ccc([N+](=O)[O-])cc1 — higher, -7.28%
- O=C(CN1CCN(Cc2ccc3c(c2)OCO3)CC1)N1c2ccccc2Sc2ccccc21 — higher, -6.04%
- O=C(Oc1cccc2cccnc12)c1ccccc1 — higher, 1.68%
- C#C[C@]1(O)CC[C@H]2[C@@H]3CCC4=Cc5oncc5C[C@]4(C)[C@H]3CC[C@@]21C — higher, -4.24%
- COc1cc(NS(=O)(=O)c2ccc(N)cc2)ncn1 — higher, -2.92%
- CCOC(=O)Nc1ccc2c(c1)N(C(=O)CCN1CCOCC1)c1ccccc1S2 — higher, 0.0408%
- CCOC(=O)[C@H](CCc1ccccc1)N[C@@H](C)C(=O)N1[C@H](C(=O)O)C[C@@H]2CCC[C@@H]21 — higher, 0.283%
- Cc1cc(CC(=O)O)c(C)n1-c1ccc(Cl)cc1 — lower, -12.2%
- N#C/C(=C1\SCC(c2ccccc2Cl)S1)n1ccnc1 (stereo not given) — higher, -1.05%
- Cc1ccc(-c2ncc(Cl)cc2-c2ccc(S(C)(=O)=O)cc2)cn1 — higher, 4.38%
- CCCCCCCCCCCCCCCC(=O)O — lower, -23.1%
- CC(=O)Nc1ccc(S(=O)(=O)Nc2ccc([N+](=O)[O-])cc2)cc1 — higher, -1.87%
- CC(C)(C)CC(C)(C)c1ccc(O)c(-n2nc3ccccc3n2)c1 — lower, -12.4%
- O=C(O)P(=O)(O)O — higher, 0.001%
- N/C(=N\N=C\c1ccc(Cl)cc1)N/N=C/c1ccc(Cl)cc1 — higher, -3.45%
- COc1cc(N)c(Cl)cc1C(=O)NC1CCN(Cc2ccccc2)CC1 — higher, -5.36%

In the case of `CN(C)CCC[C@@]1(c2ccc(F)cc2)OCc2cc(C#N)ccc21`, the Potency was “inactive”.
`NS(=O)(=O)Cc1noc2ccccc12` was tested, and the Potency was “inactive”.
For `NC(=O)n1c(O)c(C(=O)c2cccs2)c2cc(Cl)ccc21`, the Potency was “inactive”.
For `COc1ccc(CCN(C)CCCN2CCc3cc(OC)c(OC)cc3CC2=O)cc1OC`, the Potency was “inactive”.
In the case of `CCc1nn(CCCN2CCN(c3cccc(Cl)c3)CC2)c(=O)n1CCOc1ccccc1`, the Potency was “inactive”.

In the case of `CCN1/C(=C/C=C/c2sc3ccccc3[n+]2CC)Sc2ccccc21`, the “activity change, negative = inhibition” value was 0.676% [at 25.8 µM].
